This is part of a sample that, as a whole, favours compounds with a hit. Of some 79,000 tested, about 15% had one in any assay. The source made the active and inactive calls. Rule as the data show it: active = growth inhibition above about 70%; inactive = the rest.
Columns and labels:
[1] = NCI Yeast Anticancer Drug Screen. Data for the rad52 strain (AID 147);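 also: 0% = growth of vehicle-treated control cultures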; conditions: S. cerevisiae rad52 mutant growth inhibition, stronger effect = higher value
How it was run: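 Genetically altered yeast (DNA damage repair defect) treated with compound; inhibition calculated relative to vehicle.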

[2] = NCI Yeast Anticancer Drug Screen. Data for the wt1 strain (AID 149);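 also: 0% = growth of vehicle-treated wt1 cultures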; conditions: S. cerevisiae wt1 strain (SPY 50644) growth inhibition, stronger effect = higher value
How it was run: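 Yeast wt1 strain exposed to compounds; growth inhibition measured relative to vehicle-treated controls.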

[3] = NCI Yeast Anticancer Drug Screen. Data for the rad50EPP+ strain (AID 151);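 also: 0% = growth of vehicle-treated control cultures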; conditions: S. cerevisiae rad50 mutant strain, stronger effect = higher value
How it was run: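 Strain rad50EPP+; compound exposure; % growth inhibition vs vehicle.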

[4] = NCI Yeast Anticancer Drug Screen. Data for the mgt1 strain (AID 153); conditions: S. cerevisiae mgt1 mutant growth inhibition, stronger effect = higher value
How it was run: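 Read-out: yeast growth inhibition vs vehicle control. Strain mgt1, drawn from a panel altered in DNA damage repair or cell cycle control.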

[5] = NCI Yeast Anticancer Drug Screen. Data for the rad50 strain (AID 155);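 also: 0% = growth of vehicle-only cultures of the same strain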; conditions: S. cerevisiae rad50 strain growth inhibition, stronger effect = higher value
How it was run: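 Yeast carrying a defined DNA repair defect were exposed to test compounds, and growth was compared with vehicle-treated controls to give percent inhibition.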

[6] = NCI Yeast Anticancer Drug Screen. Data for the mec2-1 strain (AID 157); conditions: S. cerevisiae mec2-1 strain, stronger effect = higher value
How it was run: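 Cells of the genetically defined mec2-1 yeast strain are incubated with test compound. Inhibition of growth is calculated against vehicle-treated controls.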

[7] = NCI Yeast Anticancer Drug Screen. Data for the rad14 strain (AID 159);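 also: 0% = growth of vehicle-treated control cultures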; conditions: S. cerevisiae rad14 strain growth inhibition, stronger effect = higher value
How it was run: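 Yeast cells carrying a defined DNA-repair defect were exposed to compounds, and growth inhibition was calculated relative to vehicle-treated control cultures.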

[8] = NCI Yeast Anticancer Drug Screen. Data for the sgs1 mgt1 strain (AID 161);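 also: 0% = growth of cultures given vehicle only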; conditions: S. cerevisiae sgs1 mgt1 strain, stronger effect = higher value
How it was run: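 Mutant yeast exposed to compound; growth scored against vehicle-only wells.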

[9] = NCI Yeast Anticancer Drug Screen. Data for the CLN2oe strain (AID 163);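 also: 0% = growth of vehicle-only control cultures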; conditions: S. cerevisiae CLN2oe strain, stronger effect = higher value
How it was run: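 Strain altered in cell-cycle control, incubated with compound; growth compared to solvent-treated controls.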

[10] = NCI Yeast Anticancer Drug Screen. Data for the cln2 rad14 strain (AID 165);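 also: 0% = growth equal to vehicle treated cultures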; conditions: S. cerevisiae cln2 rad14 strain, stronger effect = higher value
How it was run: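 The screen exposed genetically defined yeast (cln2 rad14) to test compounds and scored growth inhibition relative to vehicle-treated controls.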

[11] = NCI Yeast Anticancer Drug Screen. Data for the bub3 strain (AID 167); conditions: S. cerevisiae bub3 mutant strain, stronger effect = higher value
How it was run: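 Compounds were applied to a genetically altered yeast strain carrying a cell-cycle control defect. Growth inhibition was scored against vehicle-treated controls.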

[12] = NCI Yeast Anticancer Drug Screen. Data for the wt2 strain (AID 169);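 also: 0% = growth of vehicle-treated yeast cultures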; conditions: S. cerevisiae wt2 strain growth inhibition, stronger effect = higher value
How it was run: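 Steps: yeast strain treated with compound; growth recorded; inhibition calculated relative to cultures given vehicle alone.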

[13] = NCI Yeast Anticancer Drug Screen. Data for the mlh1 strain (AID 171);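 also: 0% = growth of vehicle-treated control cultures of the same strain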; conditions: S. cerevisiae mlh1 strain growth inhibition, stronger effect = higher value
How it was run: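 Yeast screen: mutant strain plus compound, growth scored against vehicle control wells.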

[14] = NCI Yeast Anticancer Drug Screen. Data for the sgs1 strain (AID 173);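 also: 0% = growth of vehicle-only control cultures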; conditions: S. cerevisiae sgs1 mutant, stronger effect = higher value
How it was run: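 Inhibition of yeast growth served as the measure. The mutant strain was treated with each compound, and growth was normalised to cultures receiving vehicle alone.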

[15] = NCI Yeast Anticancer Drug Screen. Data for the mlh1 rad18 strain (AID 175); conditions: S. cerevisiae mlh1 rad18 strain growth inhibition, stronger effect = higher value
How it was run: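 Compound-treated yeast growth, normalised to vehicle controls. Strain bears defined DNA repair mutations.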

[16] = NCI Yeast Anticancer Drug Screen. Data for the rad18 strain (AID 177); conditions: S. cerevisiae rad18 mutant growth inhibition, stronger effect = higher value
How it was run: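 Inhibition values reflect reduced yeast growth compared with vehicle-treated controls, using a strain engineered with a DNA damage repair defect.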

[17] = at 5.0 µM (retest, dose inferred, filed as 0.5)
[18] = at 50.0 µM (retest, dose inferred, filed as 5.0)

Measured: growth inhibition

COC1/C=C\C=C(/C)C(=O)NC2=CC(=O)C(=O)C(=C2O)CC(C)CC(OC)C(O)C(C)/C=C(\C)C1OC(N)=O (stereo not drawn)
inactive: [1]; at 1.2 µM 24% | [1]; at 3.7 µM 32% | [2]; at 1.2 µM 10% | [2]; at 3.7 µM -17% | [3]; at 1.2 µM 15% | [3]; at 3.7 µM 2% | [3]; at 11.0 µM 3% | [3]; at 33.0 µM 7% | [3]; at 100.0 µM 46% | [4]; at 1.2 µM -10% | [4]; at 3.7 µM 28% | [5]; at 1.2 µM 17% | [5]; at 3.7 µM 40% | [5]; [17] -17% | [6]; at 1.2 µM -12% | [6]; at 3.7 µM 50% | [6]; [17] 56% | [7]; at 1.2 µM -13% | [7]; at 3.7 µM -10% | [8]; [17] 13% | [9]; at 1.2 µM -32% | [9]; at 3.7 µM 34% | [10]; [17] 45% | [11]; at 1.2 µM -6% | [11]; at 3.7 µM 51% | [11]; [17] 67% | [12]; at 1.2 µM 6% | [12]; at 3.7 µM 7% | [13]; at 1.2 µM -5% | [13]; at 3.7 µM 11% | [14]; at 1.2 µM 28% | [14]; at 3.7 µM 36% | [15]; [17] 33% | [16]; at 1.2 µM 12% | [16]; at 3.7 µM 3%
active: [1]; at 11.0 µM 94% | [1]; at 33.0 µM 98% | [1]; at 100.0 µM 97% | [2]; at 11.0 µM 86% | [2]; at 33.0 µM 95% | [2]; at 100.0 µM 94% | [4]; at 11.0 µM 90% | [4]; at 33.0 µM 96% | [4]; at 100.0 µM 95% | [5]; at 11.0 µM 94% | [5]; at 33.0 µM 96% | [5]; [18] 94% | [5]; at 50.0 µM 87.5% | [5]; at 100.0 µM 95% | [6]; at 11.0 µM 94% | [6]; at 33.0 µM 96% | [6]; [18] 97% | [6]; at 50.0 µM 89.8% | [6]; at 100.0 µM 95% | [7]; at 11.0 µM 91% | [7]; at 33.0 µM 95% | [7]; at 100.0 µM 95% | [8]; [18] 95% | [8]; at 50.0 µM 89.8% | [9]; at 11.0 µM 94% | [9]; at 33.0 µM 95% | [9]; at 100.0 µM 94% | [10]; [18] 96% | [10]; at 50.0 µM 77.8% | [11]; at 11.0 µM 93% | [11]; at 33.0 µM 96% | [11]; [18] 97% | [11]; at 50.0 µM 86.2% | [11]; at 100.0 µM 95% | [12]; at 11.0 µM 89% | [12]; at 33.0 µM 96% | [12]; at 100.0 µM 96% | [13]; at 11.0 µM 89% | [13]; at 33.0 µM 94% | [13]; at 100.0 µM 94% | [14]; at 11.0 µM 91% | [14]; at 33.0 µM 96% | [14]; at 100.0 µM 95% | [15]; [18] 92% | [15]; at 50.0 µM 83.2% | [16]; at 11.0 µM 91% | [16]; at 33.0 µM 96% | [16]; at 100.0 µM 95%

[N-]=[N+]=NC1(c2ccccc2)C(=O)Nc2ccccc2C1=O (stereo not drawn)
inactive: [1]; at 1.2 µM -2% | [1]; at 3.7 µM 0% | [1]; at 11.0 µM 4% | [1]; at 33.0 µM 20% | [1]; at 100.0 µM 49% | [2]; at 1.2 µM -4% | [2]; at 3.7 µM -2% | [2]; at 11.0 µM -3% | [2]; at 33.0 µM 4% | [2]; at 100.0 µM 22% | [3]; at 1.2 µM 0% | [3]; at 3.7 µM 3% | [3]; at 11.0 µM 6% | [3]; at 33.0 µM 9% | [3]; at 100.0 µM 7% | [4]; at 1.2 µM -3% | [4]; at 3.7 µM -6% | [4]; at 11.0 µM 8% | [4]; at 33.0 µM 2% | [4]; at 100.0 µM 27% | [5]; at 1.2 µM -4% | [5]; at 3.7 µM -2% | [5]; [17] -4% | [5]; at 11.0 µM -20% | [5]; at 33.0 µM 17% | [5]; [18] 14% | [5]; at 50.0 µM 67% | [5]; at 100.0 µM 37% | [6]; at 1.2 µM 2% | [6]; at 3.7 µM 2% | [6]; [17] -23% | [6]; at 11.0 µM 6% | [6]; at 33.0 µM 19% | [6]; [18] 1% | [6]; at 100.0 µM 33% | [7]; at 1.2 µM -3% | [7]; at 3.7 µM -1% | [7]; at 11.0 µM 8% | [7]; at 33.0 µM 12% | [7]; at 100.0 µM 21% | [8]; [17] -20% | [8]; [18] 16% | [8]; at 50.0 µM 67.7% | [9]; at 1.2 µM -5% | [9]; at 3.7 µM -5% | [9]; at 11.0 µM 3% | [9]; at 33.0 µM 35% | [9]; at 100.0 µM 61% | [10]; [17] -3% | [10]; [18] 29% | [11]; at 1.2 µM -4% | [11]; at 3.7 µM -1% | [11]; [17] -28% | [11]; at 11.0 µM 18% | [11]; at 33.0 µM 41% | [11]; [18] 61% | [11]; at 100.0 µM 59%
active: [6]; at 50.0 µM 81.3% | [10]; at 50.0 µM 81.1% | [11]; at 50.0 µM 75.5%

— PubChem BioAssay (NCI)
